# Compounds with a hit are over-represented: about 11% of the library has one in this group of screens.
# AmpC inh detg: qHTS Inhibitors of AmpC Beta-Lactamase (assay with detergent); P00811; AmpC hydrolysis of nitrocefin, absorbance 480 nm, 0.01% Triton; Potency, µM (highest dose often 114 µM), inactives show at the highest dose activity change, negative = inhibition, most hits filed as inhibitors; actives 0.041% (n = 370,000); AID 485294, 2010;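 note: 0% = no-compound wells and -100% = no-enzyme wells; nearly all actives have a fitted effect of over 25% in size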
# Target sequence (P00811 whole entry, looked up): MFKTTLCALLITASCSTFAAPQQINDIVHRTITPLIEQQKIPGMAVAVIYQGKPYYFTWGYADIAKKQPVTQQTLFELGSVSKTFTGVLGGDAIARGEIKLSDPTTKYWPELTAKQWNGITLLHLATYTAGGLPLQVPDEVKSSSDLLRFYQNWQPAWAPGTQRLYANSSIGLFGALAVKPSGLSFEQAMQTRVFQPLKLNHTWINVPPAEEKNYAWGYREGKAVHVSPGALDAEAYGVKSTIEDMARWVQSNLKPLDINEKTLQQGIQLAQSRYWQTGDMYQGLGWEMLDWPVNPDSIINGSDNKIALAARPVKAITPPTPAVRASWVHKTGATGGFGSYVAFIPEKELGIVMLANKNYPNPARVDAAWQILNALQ
#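 AmpC (5.3 nM in the dispensed reagent) in 20 mM phosphate pH 7.0 with 0.01% (detergent screen) or 0.0001% Triton X-100 was preincubated with compounds for 15 min at room temperature. Nitrocefin was then added from an 800 uM solution, and hydrolysis was followed at 480 nm.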
# Pf growth 48h: Primary qHTS for delayed death inhibitors of the malarial parasite plastid, 48 hour incubation | actives 5.9% (n = 310,000) | P. falciparum luciferase growth in erythrocytes, 48 h | Potency, µM (highest dose often 28.7 µM), without a hit: at the highest dose activity change, negative = inhibition, actives largely listed as inhibitors
#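 A one-generation exposure of luciferase-tagged malaria parasites in RPMI 1640/Albumax erythrocyte culture, 37 C and 5% CO2. Inhibition is inferred from decreased luminescence after adding detection reagent.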
# HCV inh: qHTS Assay for Inhibitors of Hepatitis C Virus (HCV); Huh7.5.1 HCVcc-Cre infection, luciferase reporter, 44 h; Potency, µM (doses to about 41.8 µM), inactives show at the top dose activity change, negative = inhibition, actives largely listed as inhibitors; actives 3.4% (n = 340,000)
#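 Whole-lifecycle infectious HCVcc-Cre system; cells 1,000/well, compound then virus (~0.5 moi) added 4 h after plating, 44 h culture. Luciferase read 15 sec following 15 min substrate incubation, room temp.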
# AmpC no deterg: qHTS Inhibitors of AmpC Beta-Lactamase (assay without detergent); actives 0.52% (n = 330,000); AID 485341, 2010; AmpC nitrocefin hydrolysis, absorbance 480 nm, 0.0001% Triton; Potency, µM (series often up to 57.1 µM), for inactives: at the highest dose activity change, negative = inhibition, usual class: inhibitors; P00811;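 note: plate controls were no compound for no effect and no enzyme for full effect; nearly all actives have a fitted effect of over 20% in size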
#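 20 mM phosphate pH 7.0 + 0.01% (detergent screen) or 0.0001% Triton X-100; 5.3 nM AmpC reagent; cpd preinc 15 min RT; nitrocefin (800 uM stock) to start; A480 q20 s × 4 min; Activity was normalised to no-enzyme and no-compound control wells.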
# AMA1 RON2 block: qHTS for Inhibitors of AMA1-RON; Towards Development of Antimalarial Drug Lead: Primary Screen | Plasmodium falciparum AMA1 (3D7) - RON2 peptide interaction | AlphaScreen AMA1-biotinylated RON2 peptide binding | Potency, µM (titrated, usually from 58.2 µM), without a hit: at the highest dose activity change, negative = inhibition, most hits filed as inhibitors | actives 0.2% (n = 360,000) | AID 720542, 2013;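 note: 0% = vehicle wells and -100% = peptide control; nearly all actives have a fitted effect of over 45% in size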
#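 AMA1 (3D7) with his tag at 25 nM final met compounds first, then biotinylated RON2 peptide at 25 nM; detection used donor plus acceptor beads, 10 µg/mL apiece, read by AlphaScreen after 30 min at room temperature.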
# Pf growth 96h: Primary qHTS for delayed death inhibitors of the malarial parasite plastid, 96 hour incubation | AID 504834, 2011 | actives 6.9% (n = 320,000) | P. falciparum luciferase reporter growth, 96 h | Potency, µM (top dose mostly 28.7 µM), inactives show top-dose activity change, negative = inhibition, actives largely listed as inhibitors
#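 P. falciparum expressing integrated firefly luciferase, in erythrocytes at 2% hematocrit, 0.05% parasitemia, incubated with compounds 96 h at 37 C, 5% CO2. Growth inhibition read as loss of luminescence; two-generation exposure targets delayed-death apicoplast inhibitors.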
# The depositor's hits bear a star; ? = inconclusive; . = no result shown. Calls come from the whole dose curve; as a rule, active = well fitted curve in the direction sought with a large enough effect; inconclusive = small, poorly fitted or top-dose-only effect, or another doubt; inactive = no such curve, though single readings can be large; an effect the other way counts as inactive or inconclusive. Unless noted, % is set by controls: 0 for no effect and ±100 for the full control effect; potency is the fitted concentration of half-maximal effect.
SMILES,AmpC inh detg,Pf growth 48h,HCV inh,AmpC no deterg,AMA1 RON2 block,Pf growth 96h
COc1ccc(S(=O)(=O)N(CC(=O)NC2CCCC2)c2ccccc2OC)cc1,2%,?,9%,67%,5%,12µM*
COc1cc(NC(=O)CCS(=O)(=O)c2ccc3c(c2)CC(=O)N3C)cc(OC)c1OC,3%,.,.,.,.,.
CCCCn1c(=O)c(C=Nc2ccc(Cl)cc2)c(O)n(Cc2ccco2)c1=O,-14%,8.3µM*,7%,-26%,7%,9.3µM*
CN(Cc1ccccc1)S(=O)(=O)c1ccc(OCC(=O)Nc2cccc([N+](=O)[O-])c2)cc1,-2%,?,14%,-26%,2%,1%
Cc1ccc2nc(N(Cc3cccnc3)C(=O)C3CCCCC3)sc2c1,-1%,.,.,.,.,.
O=C(NCC(c1cccs1)N1CCOCC1)c1ccccc1NS(=O)(=O)c1ccc(Cl)c([N+](=O)[O-])c1 (stereo unspecified),2%,?,5%,1%,-18%,8.3µM*
CCOc1ccc(Nc2nc(N)nc(CCl)n2)cc1,-10%,?,0.56µM*,-29%,51%,?
Cc1cccc(C)c1NC(=O)CN(C)CC(=O)Nc1ccccc1Oc1ccccc1,-7%,?,3%,154%,35%,12µM*
CCOc1ccc(-c2ccc(/C=C3/C(=N)N4C=CSC4=NC3=O)o2)c([N+](=O)[O-])c1,?,25%,11µM*,-56%,49%,?
CN1CCN(C(c2ccc(C(F)(F)F)cc2)c2ccc3cccnc3c2O)CC1 (stereo unspecified),0%,?,11µM*,-1%,-24%,?
C/C(=N\Nc1nc(C)cc(-c2ccccc2)n1)c1ccccc1,?,?,16µM*,-11%,39%,328%
COC(=O)c1sccc1S(=O)(=O)N(CC(=O)Nc1cc(C)cc(C)c1)c1ccc(Cl)cc1,-4%,.,.,.,.,.
COc1ccc(C(=O)CCC(=O)N2CCN(c3cc(C)ccc3C)CC2)cc1,-4%,10%,10µM*,53%,10%,27%
COc1ccccc1C(=O)N(Cc1nc(-c2ccc(Cl)cc2)no1)C(C)C,?,.,11µM*,62%,-7%,5%
O=C(O)C1CCCCC1C(=O)Nc1ccccc1C(=O)N1CCN(c2ccc(F)cc2)CC1 (stereo unspecified),-2%,0%,8%,-18%,-7%,29%
O=C(O)CCn1cc(-c2ccc(F)cc2)nc1-c1ccncc1,0%,-19%,13%,-9%,24%,68%
Cc1ccc(N(C)S(=O)(=O)c2cccc(C(=O)Nc3ccc(N4CCOCC4)cc3)c2)cc1,?,?,6.3µM*,109%,-7%,10µM*
Cc1sc2ncnc(N3CCN(S(=O)(=O)c4ccccc4)CC3)c2c1C,3%,13µM*,11µM*,-6%,-15%,?
COC(=O)/C=C1\S/C(=N/N=C/c2ccc(Cl)cc2)NC1=O,2%,15µM*,31%,-27%,-5%,8%
COc1ccc(-c2nc3c(c(SCC(=O)N4CCOCC4)n2)Cc2c(CO)cnc(C)c2O3)cc1,-6%,?,?,156%,-10%,14%
O=C(Nc1c2c(nn1-c1ccc(Cl)cc1)CS(=O)(=O)C2)c1cccc(F)c1,2%,.,.,.,.,.
COc1cccc(NC(=O)C2COc3ccccc3O2)c1 (stereo unspecified),?,82%,-3%,-1%,12%,?
Cc1ccc(N2Cc3ccccc3OC(C)C2=O)cc1 (stereo unspecified),?,.,10%,-4%,-4%,9.3µM*
CCOC(=O)c1cnc2ccc(Cl)cc2c1N1CCN(C)CC1,-11%,-10%,-8%,0%,-1%,.
Cc1cccc(NC(=O)CN(C)S(=O)(=O)c2ccc3c(c2)c(=O)n(C)c(=O)n3C)c1,-9%,.,.,.,.,.
SMILES,AmpC inh detg,Pf growth 48h,HCV inh,AmpC no deterg,AMA1 RON2 block,Pf growth 96h
O=C(Cc1ccc(S(=O)(=O)N2CCCCC2)s1)Nc1ccc(F)cc1F,-10%,-26%,?,-33%,-6%,13µM*
CCC(=O)N1CCc2cc(S(=O)(=O)N(C)c3cccc(C)c3)ccc21,9%,.,.,.,.,.
COc1cccc(-c2nn(C)c3sc(C(=O)NCc4ccco4)cc23)c1,-3%,7.4µM*,7.1µM*,-21%,-24%,4%
O=C(Nc1ccc(C(=O)NCCCN2CCCCC2)cc1)C1=CSCCO1,-9%,22%,2%,-11%,-5%,?
COc1ccc(C(=O)c2cn(Cc3ccccc3F)c3ccc(F)cc3c2=O)cc1,-12%,.,.,.,.,.
Cc1cc(OC(C)C(=O)Nc2c(C(=O)c3ccc(F)cc3)oc3ccccc23)ccc1Cl (stereo unspecified),0%,.,.,.,.,.
CCOC(=O)CSc1nc2cc(OC)c(OC)cc2c2nc(-c3ccccc3)nn12,2%,.,.,.,.,.
CCN(Cc1ccccc1)C(=O)c1cc2c(s1)-c1c(C)cccc1OC2,12%,.,.,.,.,.
COc1ccc(NC(=O)c2ccc(-c3ccc(F)cc3)o2)cc1OC,.,.,.,.,-15%,.
COc1cc(OC)c2c(-c3ccccc3)cc(=O)oc2c1C(CC(=O)N1CCN(c2ccccc2)CC1)c1ccc(N(C)C)cc1 (stereo unspecified),-4%,?,?,-15%,?,?
CCn1c(=O)cc(OCC(=O)Nc2nc(C)cs2)c2ccccc21,-18%,6%,-10%,50µM*,-5%,2.1µM*
Cc1ccc(S(=O)(=O)N(C)c2ccc(OCC(=O)Nc3nc4c(ccc5ccccc54)s3)cc2)cc1,?,1%,?,-49%,-12%,-28%
CCN1C(=O)c2ccccc2S(=O)c2ccc(C(=O)N3CCN(c4cc(Cl)ccc4C)CC3)cc21 (stereo unspecified),3%,.,.,.,.,.
COc1ccc(N(C)S(=O)(=O)c2cccc(C(=O)Nc3ccc(N4CCOCC4)cc3)c2)cc1,1%,8.3µM*,?,75%,14%,?
Cn1c(NN=O)nc2ccccc21,1%,12µM*,?,-2%,-5%,?
CC[n+]1c(C)sc2c3ccsc3ccc21,?,15µM*,13%,68%,-27%,33%
CCc1ccc(-n2c(=O)c3cccnc3n2CC(=O)Nc2cc(F)ccc2F)cc1,4%,.,.,.,.,.
